D3 antag: antagonists of human D3 dopamine receptor; 360,000 tested, 2.5% active; max response, negative = inhibition, %; D3R cells, DiscoveRx beta-arrestin luminescence, antagonist mode; active compounds read low; P35462; in the data active means max response below about -50%; inconclusive means no clear call, values can overlap the other calls
Target sequence (P35462 whole entry, looked up): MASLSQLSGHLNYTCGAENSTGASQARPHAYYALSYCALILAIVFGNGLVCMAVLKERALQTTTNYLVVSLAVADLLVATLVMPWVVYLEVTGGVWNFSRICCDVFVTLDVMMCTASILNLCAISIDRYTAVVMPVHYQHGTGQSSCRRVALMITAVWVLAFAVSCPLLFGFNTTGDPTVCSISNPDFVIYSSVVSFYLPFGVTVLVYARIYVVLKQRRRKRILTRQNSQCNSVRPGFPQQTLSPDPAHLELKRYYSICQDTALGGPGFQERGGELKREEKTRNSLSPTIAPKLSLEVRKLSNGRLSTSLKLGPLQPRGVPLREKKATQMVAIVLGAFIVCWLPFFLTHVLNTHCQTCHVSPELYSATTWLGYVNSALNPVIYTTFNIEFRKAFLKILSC
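Cells plated overnight at 1500 cells/well, then exposed to library compounds with dopamine controls for 90 minutes at 37 degrees C. DiscoveRx reagent added for 30–60 minutes at room temperature; luminescence read, quantitative HTS format.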
D3 ag: agonists of human D3 dopamine receptor | P35462 | D3R DiscoveRx beta-arrestin cells, luminescence, 90 min | max activation, % | 410,000 tested, 0.58% active | AID 652048; in the data active means max activation above about 30%
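Agonist mode: compounds and dopamine controls were applied to plated cells for 90 min at 37 degrees C after an overnight attachment at 1500 cells/well. Luminescent read-out followed 30 - 60 minutes at room temperature with DiscoveRx detection reagent.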
ATXN2 expr inh: ATXN2 expression inhibition; HEK-293 ATXN2-luciferase reporter, luminescence, 24 h; Potency, µM (series often up to 57 µM), most hits filed as inhibitors; 360,000 tested, 0.72% active; AID 1745845; further: nearly all actives have a fitted effect of over 55% in size
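qHTS (up to 57 uM final) was run with 24 h compound exposure of reporter cells at 37 °C. Each well was multiplexed: SteadyGlo luminescence measured ATXN2-luciferase expression after a fluorogenic Gly-Phe-AFC viability readout (25 uM final).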
ATXN viability: cell viability loss in ATXN counter-screen; S2 cells (HEK-293 line with an ATXN2-luciferase reporter) viability, CellTiter-Fluor protease fluorescence, 24 h; Potency, µM (doses to about 56.7 µM), usual class: cytotoxic; 400,000 tested, 0.49% active; AID 651635; further: nearly all actives have a fitted effect of over 40% in size
a7 integrin act: activators of alpha7 integrin expression for muscular dystrophy. Potency, µM (doses to about 38.3 µM), most hits filed as activators. alpha7betagal myoblasts, beta-gal FDG fluorescence, 48 h. AID 624291. 350,000 tested, 0.064% active; further: nearly all actives have a fitted effect of over 60% in size
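alpha7betagal+/- myoblasts (passage 13, 250/well) treated 48 h at 37C with compounds at 1:260 dilution of DMSO stock. Lysed, then beta-galactosidase activity read as FDG fluorescence (ex 480/em 540) after 30 min, with pre-read for autofluorescence.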
IL-1B inflam inh: inhibitors of inflammasome signaling (IL-1 beta secretion). THP-1 LPS/ATP IL-1B secretion, AlphaLISA, 16 h; active compounds read low. activity change, % at 57.5 µM. 360,000 tested, 4.7% active; in the data active means activity change below about -50%; inconclusive means mostly about -30% to -49%
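Secreted IL-1B measured by AlphaLISA bead assay after 16 h compound exposure of THP-1 cells; compounds (final up to 57.5 uM) added 1 h before LPS (250 ng/mL) and ATP (1.25 mM) stimulation; lower signal means less secretion.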
Hits are given with their value; i = inactive; ? = inconclusive; nt = no result shown; [ ] = another dose, or the depositor's remark. Most compounds without a hit are left out; they make up all but 7% or so of the library. Unless noted, the call rests on the fitted dose curve; in most records, active means well fitted curve in the direction sought with a large enough effect; inconclusive means small, poorly fitted or top-dose-only effect, or another doubt; inactive means no such curve, though single readings can be large; an effect the other way counts as inactive or inconclusive.

SMILES	D3 antag	D3 ag	ATXN2 expr inh	ATXN viability	a7 integrin act	IL-1B inflam inh
N#CCCN(C(=O)COC(=O)c1nc(Cl)ccc1Cl)c1ccccc1	i	i	i	i	i	i
CC(C)Cc1nnc(NC(=O)CCC(=O)N2CCN(Cc3ccccc3)CC2)s1	i	i	i	i	i	i
Cc1oc(C(C)(C)C)cc1C(=O)NC1CCN(Cc2ccccc2)CC1	-80	i	i	i	i	?
C=CCc1ccccc1OCC(=O)N/N=C/c1ccc(OC(C)=O)cc1OC(C)=O	i	i	22.4µM	i	i	i
O=C(Nc1ccn(CCCNC2CCN(Cc3ccccc3)CC2)c(=O)n1)OCc1ccccc1	-52.5	i	?	?	i	i
COc1ccc(NC(=O)Nc2cc(C)ccc2OC)cc1	i	i	i	i	i	i
Cn1c(=O)[nH]c(=O)c2c1nc(N1CCNCC1)n2Cc1cccc2ccccc12	-79.7	i	i	?	i	i
Cc1cccc(C)c1NC(=O)CSc1nnc(NC(=O)CN2CCOCC2)s1	i	i	i	i	i	i
CC(C(=O)Nc1cc(Cl)cc(Cl)c1)N1CCCC1 (stereo not given)	-110	i	i	i	i	i
C#CCOCCOCCOCCNc1nc(N2CCN(C(=O)Cn3cc(CCO)nn3)CC2)nc(N2CCN(C(=O)[C@H](Cc3ccc(O)cc3)n3cc(CCO)nn3)CC2)n1	?	47	i	i	i	i
CN1c2ccsc2C(O)=C(C(=S)Nc2ccc(F)c(Cl)c2)S1(=O)=O	-93	i	i	i	i	i
O=C(Nc1cccc(F)c1)N1CCN(C/C=C/c2ccccc2)CC1	?	i	i	i	i	i
O=C(COc1ccccc1)Nc1c(C(=O)N2CCN(c3ccc(F)cc3)CC2)oc2ccccc12	nt	i	i	i	nt	nt
C/C(=N/NC(=O)CNC(=O)c1ccc2c(c1)OCO2)c1ccc2c(c1)CCCC2	i	i	i	i	i	-50
COc1ccccc1-c1nc(C#N)c(N2CCc3ccccc3C2)o1	i	i	i	i	i[7.66 µM]	i
C=CCn1c(SCC(=O)c2cc(C)n(C(C)COC)c2C)nc2sc(C)c(C)c2c1=O (stereo not given)	i	59.6	i	i	i	i
c1ccc(-c2ccccc2OCCCN2CCCCC2)cc1	i	i	i	i	i	i
C/C=C/c1ccc(OCCn2nnc3ccccc32)c(OC)c1	i	i	nt	i	i	i
COc1ccc(NC(=O)c2cc(S(=O)(=O)NCC3COc4ccccc4O3)ccc2F)cc1 (stereo not given)	i	i	i	i	i	?
CCCCCCC(=O)N/N=C/c1ccc(Br)cc1	i	i	i	?	i	i
Cc1ccnc(SC2CC(=O)N(c3ccc(C(C)C)cc3)C2=O)n1 (stereo not given)	i	i	nt	i	i	i
COCCNc1nc(Oc2cccc(NC(C)=O)c2)c2sc(-c3ccccc3)cc2n1	i	i	i	?	nt	i
COc1ccc(C2=NN(C(=O)COc3ncnc4ccccc34)C(c3ccco3)C2)cc1 (stereo not given)	i	i	i	i	i	?
Cc1ccc(NC(=S)NC(=O)c2ccc(-c3ccc(Cl)cc3)o2)c(O)c1	-101	i	i	i	i	i
COc1ccccc1NC(=O)Cc1ccc(-c2ccccc2)cc1	i	i	i	i	i	-80
SMILES	D3 antag	D3 ag	ATXN2 expr inh	ATXN viability	a7 integrin act	IL-1B inflam inh
COc1ccccc1NC(=S)NNC(=O)c1ccccc1	-72.0	i	i	i	i	i
O=[N+]([O-])c1ccc2ncnc(N3CCN(Cc4ccc5c(c4)OCO5)CC3)c2c1	i	43	nt	?	i	i
COc1cc(/C=C2\C(=O)N(CCC#N)N=C2C)ccc1OCC(=O)Nc1ccccc1	i	i	i	i	i	-60.8
Cc1cccc(C(=O)NNC(=S)NC(=O)c2ccccc2)c1	i	i	i	i	?	?
Cc1cccc(OCCNc2cc(N3CCN(C)CC3)ccc2[N+](=O)[O-])c1	-65	i	i	?	i	?
Cc1ccc(-c2nnc(Sc3nc4ccccc4o3)c3ccccc23)cc1	?	i	?	?	i	i
O=C(C[C@H]1C/C=C\C[C@H](NC(=O)OCC2c3ccccc3-c3ccccc32)C(=O)OC[C@H](Cc2ccccc2)NC1=O)N[C@H](CO)Cc1ccccc1	-51	i	?	?	i	i
Cc1ccc(Nc2cc(C)nc3nc(Cc4ccc(Cl)cc4)nn23)cc1	nt	i	14.1µM	nt	nt	nt
CCn1cnc2cc(NCc3cccs3)ccc21	i	i	i	i	i	i
c1ccc(CN2CCc3[nH]c4ccccc4c3C2)cc1	-97	i	i	i	i	i
O=S1(=O)c2ccccc2Nc2ccccc21	i	i	i	?	i	-73
CSc1ccccc1-n1nnnc1SCC(=O)Nc1cc(C)ccc1C	i	i	i	i	i	-51
Cc1cc(/C=N/NC(N)=S)c(C)n1-c1ccc(Br)cc1	-67.2	i	i	?	i	i
CCCc1cc(=O)oc2cc(OCc3ccc(C(=O)O)o3)ccc12	i	i	i	i	i	i
CCc1c(C(=O)NNC(=S)NCCc2ccccc2)csc1C	-66	i	i	i	i	i
COc1ccc(Cc2noc(CN(C)CCN3CCc4ccccc4C3)n2)cc1OC	?	i	nt	nt	i	i
Cc1ccc(S(=O)(=O)N2CCN(C(=O)CCc3c[nH]c4ccccc34)CC2)c(C)c1	i	i	i	i	i	i
O=C(COC(=O)c1ccccc1F)Nc1cccnc1Cl	i	39	i	i	i	i
Cc1nc2sccn2c(=O)c1S(=O)(=O)Nc1ccc(N2CCOCC2)c(Cl)c1	i	i	i	i	i	i
NC(c1csc(NC(=O)Nc2cccc(Cl)c2)n1)C1CCCCC1 (stereo not given)	i	i	?	28µM	nt	-96
O=C(CCCN1C(=O)/C(=C\c2cccc(Br)c2)SC1=S)Nc1cccnc1	i	i	?	?	i	-51
CCOc1ccc(OC(=O)c2cn(-c3cccc(OC)c3)c(=O)c3ccccc23)cc1	nt	i	nt	nt	nt	nt
C/C=C/c1ccc(OCC(=O)N2CCc3cc(OC)c(OC)cc3C2)c(OC)c1	i	i	i	i	i	?
COc1ccc(CCNC(=O)C2CCN(C(=O)c3ccccc3C)CC2)cc1	i	i	i	?	i	i
Cc1ccc(C2=CC(=O)C[C@H](c3ccc4c(c3)OCO4)C2)cc1	i	i	i	i	i	i
O=C(Nc1ccc(Cl)cc1)Nc1nnc(CSCc2ccc(Cl)cc2)s1	i	i	i	i	?	-61
